# According to PubChem BioAssay AID1159580 (chemical genetic matrix, 2015):
# Screen size: about 5,500 compounds; about 2,000 (36%) were called active. Inconclusive results (about 18%) are left out. This is one part of the list. Unmarked numbers belong to inactive results. Rule as the data show it: active = normalized growth mostly below about 0.91 (no sharp cut-off); inconclusive = no clear call, values can overlap the other calls; inactive = mostly above about 0.92.
# Test: chemical genetic growth profiling, strain panel (AID 1159580);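 also: tested at 20 µM; growth read once vehicle control cultures reached saturation at 30 °C; 1 = growth at the plate median or of vehicle wells; lower values mean less growth of the strain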
# Conditions: S. cerevisiae deletion strains, growth OD
compound,measurement,setting,value
CC1CC[C@]2(NC1)O[C@H]1CC3C4CC[C@H]5C[C@@H](O)CC[C@]5(C)C4CC[C@]3(C)[C@H]1[C@@H]2C (stereo partly specified),normalized growth,"locus YJR066W, strain TOR1, hits give low values",0.471 (active)
same,normalized growth,"locus YKL009W, strain mrt4, hits give low values",0.252 (active)
same,normalized growth,"locus YKL068W, hits give low values",0.135 (active)
same,normalized growth,"locus YKL085W, strain MDH1 (second series), hits give low values",0.0926 (active)
same,normalized growth,"locus YKL085W, strain MDH1, hits give low values",0.0926 (active)
same,normalized growth,"locus YKL160W, strain elf1, hits give low values",0.0907 (active)
same,normalized growth,"locus YKR001C, strain vps1, hits give low values",0.0755 (active)
same,normalized growth,"locus YKR026C, strain gcn3, hits give low values",0.223 (active)
same,normalized growth,"locus YKR091W, strain srl3, hits give low values",0.12 (active)
same,normalized growth,"locus YLL001W, strain dnm1, hits give low values",0.109 (active)
same,normalized growth,"locus YLL026W, hits give low values",0.0788 (active)
same,normalized growth,"locus YLL041C, strain sdh2, hits give low values",0.0915 (active)
same,normalized growth,"locus YLR027C, strain aat2, hits give low values",0.0814 (active)
same,normalized growth,"locus YLR039C, strain RIC1, hits give low values",0.229 (active)
same,normalized growth,"locus YLR058C, strain SHM2, hits give low values",0.0708 (active)
same,normalized growth,"locus YLR102C, strain apc9, hits give low values",0.0841 (active)
same,normalized growth,"locus YLR113W, strain HOG1, hits give low values",0.557 (active)
same,normalized growth,"locus YLR221C, strain rsa3, hits give low values",0.077 (active)
same,normalized growth,"locus YLR258W, strain gsy2, hits give low values",0.0908 (active)
same,normalized growth,"locus YLR262C, strain YPT6 (second series), hits give low values",0.323 (active)
same,normalized growth,"locus YLR268W, strain sec22, hits give low values",0.0945 (active)
same,normalized growth,"locus YLR320W, strain mms22, hits give low values",0.0887 (active)
same,normalized growth,"locus YLR330W, strain CHS5, hits give low values",0.0602 (active)
same,normalized growth,"locus YLR342W, strain FKS1 (second series), hits give low values",0.0855 (active)
same,normalized growth,"locus YLR342W, strain FKS1, hits give low values",0.0932 (active)
same,normalized growth,"locus YLR357W, strain rsc2, hits give low values",0.383 (active)
same,normalized growth,"locus YLR370C, strain arc18, hits give low values",0.0901 (active)
same,normalized growth,"locus YLR371W, strain rom2, hits give low values",0.0788 (active)
same,normalized growth,"locus YLR384C, strain iki3, hits give low values",0.213 (active)
same,normalized growth,"locus YLR418C, strain cdc73, hits give low values",0.141 (active)
same,normalized growth,"locus YML016C, strain PPZ1, hits give low values",0.0661 (active)
same,normalized growth,"locus YML032C, strain rad52, hits give low values",0.105 (active)
same,normalized growth,"locus YML120C, strain ndi1, hits give low values",0.0802 (active)
same,normalized growth,"locus YML124C, strain tub3, hits give low values",0.0853 (active)
same,normalized growth,"locus YMR058W, strain fet3, hits give low values",0.113 (active)
same,normalized growth,"locus YMR078C, strain ctf18, hits give low values",0.0791 (active)
same,normalized growth,"locus YMR125W, strain sto1, hits give low values",0.102 (active)
same,normalized growth,"locus YMR129W, hits give low values",0.0908 (active)
same,normalized growth,"locus YMR205C, strain PFK2, hits give low values",0.124 (active)
same,normalized growth,"locus YMR223W, strain ubp8, hits give low values",0.0843 (active)
same,normalized growth,"locus YMR231W, strain pep5, hits give low values",0.106 (active)
same,normalized growth,"locus YMR263W, strain SAP30, hits give low values",0.0847 (active)
same,normalized growth,"locus YMR307W, strain GAS1, hits give low values",0.145 (active)
same,normalized growth,"locus YNL067W, strain RPL9B, hits give low values",0.0797 (active)
same,normalized growth,"locus YNL071W, strain lat1, hits give low values",0.0674 (active)
same,normalized growth,"locus YNL183C, strain NPR1, hits give low values",0.561 (active)
same,normalized growth,"locus YNL209W, strain ssb2, hits give low values",0.383 (active)
same,normalized growth,"locus YNL233W, strain BNI4, hits give low values",0.0735 (active)
same,normalized growth,"locus YNL248C, strain rpa49, hits give low values",0.101 (active)
same,normalized growth,"locus YNL250W, strain rad50, hits give low values",0.104 (active)
same,normalized growth,"locus YNL271C, strain bni1, hits give low values",0.103 (active)
same,normalized growth,"locus YNL298W, strain CLA4, hits give low values",0.081 (active)
same,normalized growth,"locus YNL307C, strain MCK1, hits give low values",0.0717 (active)
same,normalized growth,"locus YNL322C, strain KRE1 (second series), hits give low values",0.131 (active)
same,normalized growth,"locus YNL322C, strain KRE1, hits give low values",0.0664 (active)
same,normalized growth,"locus YNR049C, strain mso1, hits give low values",0.0984 (active)
same,normalized growth,"locus YNR052C, strain pop2, hits give low values",0.103 (active)
same,normalized growth,"locus YOL006C, strain TOP1, hits give low values",0.15 (active)
same,normalized growth,"locus YOL012C, strain htz1",0.203
same,normalized growth,"locus YOL147C, strain pex11, hits give low values",0.0685 (active)
same,normalized growth,"locus YOR001W, strain rrp6, hits give low values",0.105 (active)
same,normalized growth,"locus YOR061W, strain CKA2, hits give low values",0.117 (active)
same,normalized growth,"locus YOR069W, strain VPS5, hits give low values",0.0792 (active)
same,normalized growth,"locus YOR070C, strain gyp1, hits give low values",0.0794 (active)
same,normalized growth,"locus YOR080W, strain dia2, hits give low values",0.111 (active)
same,normalized growth,"locus YOR083W, strain WHI5, hits give low values",0.198 (active)
same,normalized growth,"locus YOR106W, strain vam3, hits give low values",0.143 (active)
same,normalized growth,"locus YOR136W, strain idh2, hits give low values",0.0918 (active)
same,normalized growth,"locus YOR144C, strain elg1, hits give low values",0.0753 (active)
same,normalized growth,"locus YOR184W, strain ser1, hits give low values",0.0768 (active)
same,normalized growth,"locus YOR231W, strain MKK1, hits give low values",0.573 (active)
same,normalized growth,"locus YOR265W, strain rbl2, hits give low values",0.106 (active)
same,normalized growth,"locus YOR270C, strain vph1, hits give low values",0.111 (active)
same,normalized growth,"locus YOR290C, strain snf2, hits give low values",0.108 (active)
same,normalized growth,"locus YOR316C, strain cot1, hits give low values",0.0772 (active)
same,normalized growth,"locus YPL051W, strain arl3, hits give low values",0.182 (active)
same,normalized growth,"locus YPL078C, strain atp4, hits give low values",0.0844 (active)
same,normalized growth,"locus YPL106C, strain sse1, hits give low values",0.175 (active)
same,normalized growth,"locus YPL240C, strain hsp82, hits give low values",0.084 (active)
same,normalized growth,"locus YPL241C, strain CIN2, hits give low values",0.0689 (active)
same,normalized growth,"locus YPL256C, strain CLN2, hits give low values",0.604 (active)
same,normalized growth,"locus YPR119W, strain clb2, hits give low values",0.0896 (active)
same,normalized growth,"locus YPR141C, strain kar3, hits give low values",0.176 (active)
same,normalized growth,"locus YPR163C, strain tif3, hits give low values",0.0892 (active)
same,normalized growth,"locus YPR167C, strain met16, hits give low values",0.0808 (active)
same,normalized growth,"strain wtn01, hits give low values",0.0731 (active)
